# An excerpt weighted towards active compounds, which were near 1.6% of everything screened.
# PPC-1+TRAIL kill – PPC-1 cancer cell killing with TRAIL present; PPC-1 cells + TRAIL, ATPLite viability luminescence; cell killing (% activity), % at 4 µM or 5 µM; 0.41% of 220,000 active;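 active = cell killing above 50% in the first pass at 4 µM, then a duplicate retest at 5 µM averaging 50% or more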;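 also: plate controls were cells with TRAIL plus DMSO for no effect and medium-only wells lacking cells for full effect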
# STAT1 inh – STAT1 signaling inhibition; NIH 3T3 STAT1-luciferase reporter, IFN-gamma, luminescence; inhibition, % at 5.5 µM; 0.35% of 200,000 active; AID 920;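 active = inhibition above a set limit, the mean inhibition across all tested compounds plus 3 SD, cut at about 34% in these data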;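 also: 0% = IFN-gamma with DMSO and 100% = IFN-gamma with 300 µM nifuroxazide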
# STAT3 blocker – reduces IL-6 driven STAT3 reporter signal. 0.89% of 190,000 active. AID 862. inhibition, % at 5.5 µM. U3A cells, IL-6 STAT3-luciferase reporter, luminescence; host cell line lacks STAT1;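 active = inhibition above the mean inhibition across all screened compounds plus 3 SD, cut at about 44% in these data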;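 also: 0% = DMSO only wells and 100% = 100 µM nifuroxazide control wells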
# TRAIL sens C8 – caspase-8 TRAIL sensitization; NB7+C8 cells + TRAIL, ATPlite viability luminescence; inhibition (viability loss, TRAIL sensitization), % at 10 µM; 1% of 360,000 active; AID 624354;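 active = compounds causing at least 50% loss of cell viability in the single-dose screen, relative to plate controls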
# Platelet DG rel – platelet dense granule release activity | AID 1663 | human platelet-rich plasma, SFLLRN dense granule ATP release, luminescence | 0.22% of 300,000 active | inhibition, %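 (compounds screened at 7.5 µM in platelet-rich plasma)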;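 active = mean replicate score, as percent of positive control, at or above 50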
# * marks the source's active call; other numbers are inactive results; . = no result shown.
SMILES,PPC-1+TRAIL kill,STAT1 inh,STAT3 blocker,TRAIL sens C8,Platelet DG rel
Cn1cc(CNCc2ccc(OC(F)(F)F)cc2)c(-c2ccc3c(c2)OCCO3)n1,31.9,33.4,56.3*,5.0,0.3
CCOC(=O)C1CCN(C(=O)c2c(C)oc3c2C(=O)c2ccccc2C3=O)CC1,28.5,1.1,12.2,52.1*,-19.4
Cc1cnc(NC(=O)c2ccc3c(c2)OCCO3)s1,.,.,.,94.4*,.
CCCCCCCCCCCCCCC(O)C[N+](C)(CCO)CCO (centres undefined),.,.,.,87.8*,.
CCC(Cc1ccccc1)NS(=O)(=O)c1c(C)nc2sccn2c1=O (centres undefined),.,.,.,-13.6,58.3*
N/C(=N/OC(=O)c1ccccc1Cl)c1nonc1N,8.6,-10.7,13.3,6.4,54.1*
CSc1ccc(CN2CCC2(C)C(=O)NCc2ccc3c(c2)OCO3)cc1 (centres undefined),.,.,.,2.6,.
CC(C)(C)C(=O)Cn1c(=O)n(-c2ccc(F)cc2F)c(=O)c2sccc21,2.6,3.2,2.4,2.5,-5.5
CCN(CC)c1ccc(/C=N/Nc2nc(C)cc(=O)[nH]2)c(O)c1,57.7*,-0.8,28.3,49.4,-6.3
O=C(N/N=C/c1ccc([N+](=O)[O-])o1)c1cc(-c2ccncc2)nc2ccccc12,6.3,5.7,9.0,23.3,8.7
CC[C@H](C)[C@@H]1NC(=O)[C@@H](CC(C)C)NC(=O)[C@H](C(C)C)NC(=O)[C@H]2CSSC[C@H](NC1=O)C(=O)N2,.,.,.,93.7*,.
CC(=O)c1cccc(NC(=O)c2cc(S(=O)(=O)N3CCCCC3)ccc2N2CCOCC2)c1,.,.,.,5.8,.
COC(=O)[C@]12CCCCC=C1N(CCc1ccc(OC)c(OC)c1)C(=O)[C@H](CC(=O)NCc1cccc(C(F)(F)F)c1)C2,.,.,.,21.1,.
O=C(NCCOc1ccccc1)c1cccc2c1C(=O)c1ccc(Cl)cc1S2(=O)=O,.,.,.,55.1*,.
Cc1ccc(-c2nc(SC(C)C(=O)N3CCOCC3)n[nH]2)cc1 (centres undefined),.,.,.,3.1,61.3*
CC[C@H](C)[C@@H](CNC)NC[C@@H](Cc1ccc(O)cc1)NCC(C)(C)C,.,.,.,4.6,-2.4
COc1oc(C(=O)NC2CCCCC2)c(-c2ccc(Cl)cc2)c1S(=O)(=O)c1ccccc1,.,.,.,88.6*,.
O=C(NC1CCCCC1)C(c1ccc(C(F)(F)F)cc1)n1c(=O)c(-c2ccccc2)nc2ccccc21 (centres undefined),.,.,.,11.4,.
Nc1ccc2cc3[nH]c4cc(N)ccc4c3nc2c1,.,.,.,63.1*,.
COc1cccc(-c2nc(-c3ccc(C(=O)O)cc3)no2)c1,.,.,.,25.4,50.1*
CCOC(=O)C1=C(C)NC(C)=C(C(=O)OCC)C1C,0.9,7.2,6.9,8.9,-1.3
Nc1ccn([C@@H]2O[C@H](CO)[C@@H](O)[C@H]2O)c(=O)n1,.,.,.,-17.7,.
CCOC(=O)C1CCN(C(=O)C2c3ccccc3C(=O)N(C)C2c2ccc(OC)cc2)CC1 (centres undefined),27.2,0.1,3.5,53.7*,1.4
COCCNC(=O)c1ccc2c3n(nc2c1)-c1ccc(C)cc1CO3,43.0,.,.,30.2,11.2
O=C(Nc1cc(S(=O)(=O)N2CCOCC2)ccc1N1CCOCC1)c1ccc([N+](=O)[O-])s1,.,.,.,53.1*,.
SMILES,PPC-1+TRAIL kill,STAT1 inh,STAT3 blocker,TRAIL sens C8,Platelet DG rel
COc1ccc(CCN2C(=O)C3C4C=CC(C5CC45)C3C2=O)cc1OC (centres undefined),2.0,6.1,7.2,-12.9,-25.9
CCc1ccc(CNCc2ccc(F)cc2)cc1,66.1*,3.4,2.6,2.3,-13.4
CCc1nc2ccccc2c(C(=O)OCC(=O)Nc2cccc(S(=O)(=O)N3CCOCC3)c2)c1C,-2.4,17.9,33.3,49.7*,-1.2
Cc1ccnc(NC(=O)c2ccc(Br)s2)c1,.,.,.,55.2*,28.9
COC(=O)C[C@H]1C=C[C@H](NC(=O)c2ccccn2)[C@@H](CO)O1,.,.,.,2.4,.
CC1(C(=O)NS(=O)(=O)c2ccc(F)cc2F)CCN1C(=O)C1CCCCC1 (centres undefined),.,.,.,-5.4,.
O=C(Nc1ccc([N+](=O)[O-])cc1)Nc1nc(-c2ccc(Cl)s2)cs1,67.4*,1.7,12.7,39.6,-4.9
CC(C)C[C@H]1COc2cccc(N3CCC[C@H]3CO)c2S(=O)(=O)N1,.,.,.,-6.2,.
COc1cccc(/C=N/NC(=O)c2ccoc2C)c1O,-6.6,.,.,36.9,97.6*
Cc1ccc(-c2nnc(NC(=O)c3ccco3)o2)c(C)c1,.,.,.,55.2*,8.1
Cc1c(C(=O)N2CCCC(C)(C(=O)NS(=O)(=O)C3CC3)C2)oc2ccccc12 (centres undefined),.,.,.,0.1,.
CCCC(=O)N1CCC1(C)C(=O)Nc1ccc2c(c1)CCN2C(C)=O (centres undefined),.,.,.,-10.8,.
Clc1nc2ccccc2cc1/C=N/Nc1nc2ccccc2[nH]1,37.2,-1.5,-5.0,83.3*,48.1
Cc1cc(C)c(C#N)c(N2CCN(Cc3ccc4c(c3)OCO4)CC2)n1,7.4,8.7,-20.8,5.0,-0.3
O=c1[nH]c2ccccc2nc1/C=C/c1ccc(Cl)cc1,38.0,-37.2,11.0,73.1*,-3.2
O=C(CSCc1ccco1)c1cccs1,5.8,-27.1,1.9,11.4,85.4*
Cc1ccc(O)c(N=Nc2ccccc2)n1,.,.,.,41.9,77.2*
Cc1ccc(S(=O)(=O)NC(=O)C2(C)CCN2C(=O)Cc2ccc(Cl)cc2Cl)nc1 (centres undefined),.,.,.,8.3,.
CN=CC1=C(O)c2ccccc2C1=O,-3.7,-7.6,2.1,-11.9,0.3
Cc1ccccc1-c1cnc(C(O)c2c(C)ccc3ccccc23)[nH]1 (centres undefined),.,.,.,-1.8,.
Cc1ccc(S(=O)(=O)/N=C(/c2ccc(F)cc2)N2CCCC2)cc1,10.3,0.1,0.9,-5.5,2.3
Nc1nc(N)c2c(ccc3c2ccn3Cc2cccc([N+](=O)[O-])c2)n1,.,.,.,96.6*,.
OC[C@@H]1CN(Cc2ccncc2)C[C@H](n2cnc3c(NC4CCCC4)ncnc32)O1,.,.,.,-7.4,.
COc1ccc(OC)c(NC(=O)COc2cc(O)c3c(c2)OC(C)(C)CC3=O)c1,.,.,.,16.6,.
CCOC(=O)Cn1ccc2cc(S(=O)(=O)N3CCCC3)ccc21,.,.,.,4.0,.
SMILES,PPC-1+TRAIL kill,STAT1 inh,STAT3 blocker,TRAIL sens C8,Platelet DG rel
COc1ccc(N(C(=O)c2snc(C(N)=O)c2N)C(C(=O)NC2CCCC2)c2cccs2)cc1OC (centres undefined),.,.,.,-0.1,-1.9
O=C1c2ccccc2C(Nc2cccnc2)N1Cc1ccc2c(c1)OCO2 (centres undefined),64.7*,-3.4,-2.2,1.2,-3.8
Cc1cccc(C)c1NC(=O)c1nc(S(=O)(=O)Cc2ccccc2)ncc1Cl,.,.,.,22.8,16.8
COC(=O)C1=C(C)N(Cc2ccccc2)C(=NCc2cccc(C(F)(F)F)c2)N[C@H]1c1cccc(C(F)(F)F)c1,.,.,.,93.6*,.
Cc1cc(/C=c2/sc3nc4ccccc4n3c2=O)c(C)n1-c1ccccn1,4.9,85.9*,104.4*,79.7*,34.9
Cc1ccc(S(=O)(=O)N2C3CC(c4ccccc4)N(S(=O)(=O)c4ccccc4Cl)CC3C(=O)C[C@H]2c2ccccc2)cc1 (some centres undefined),.,.,.,-5.0,.
CCc1ccc(Nc2nnc(SCC(=O)Nc3cccc(S(=O)(=O)NC4=NCCCCC4)c3)s2)cc1,51.1*,-0.4,-3.3,64.3*,-7.7
CC1CCN(c2ccc(-c3cccs3)nn2)CC1,.,.,.,96.8*,43.1
COc1ccccc1-c1cccc(-c2nc(C(=O)Nc3nccs3)cc3c2[C@@H](CCO)N(C(=O)CC2CC2)C3)c1,.,.,.,23.5,.
CSc1ccc(C2C(C(=O)c3ccco3)=C(O)C(=O)N2c2nnc(SC)s2)cc1 (centres undefined),.,.,.,12.4,-6.0
